Counter-ions that a name gives are not always drawn. ± gives the standard deviation of the averaged measurements.
Columns and labels:
Assay in all cases: growth (OD600 after 10 h); higher = more growth (less inhibition)
[1] = tested on: E. coli TESEC Alr+ wild-type control; conditions: compound 0.1 mM; raw OD600 reference: median of DMSO wells 0.241, cell-free background 0.041
Description: (§1)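 TESEC Mtb Alr E. coli, or the Alr+ wild-type control, in 384-well plates with Prestwick library compounds at 0.1 mM and 1% DMSO, across arabinose induction levels of 1E3 to 1E7 nM. Growth is read as OD600 after 10 h at 37 °C in triplicate biological replicates.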

E. coli TESEC Mtb Alr [2] = conditions: compound 0.1 mM
Description: as §1

E. coli TESEC Mtb Asd = conditions: compound 0.1 mM
Description: (§2)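 TESEC E. coli strains in which the native enzyme is deleted and replaced by arabinose-inducible Mtb Asd, DapB, CysH or TrpD, each grown in its selective medium. Strains were screened against the Prestwick library at 0.1 mM and 1% DMSO in 384-well format at low and high arabinose induction. Growth is read as OD600 after 10 h in triplicate.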

E. coli TESEC Mtb DapB = conditions: compound 0.1 mM
Description: as §2

[3] = tested on: E. coli TESEC Alr+ wild-type control; conditions: compound 0.1 mM; raw OD600 reference: median of DMSO wells 0.49, cell-free background 0.052
Description: (§3)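 TESEC Mtb Alr E. coli (ΔaraC ΔtolC ΔentC Δalr ΔdadX, arabinose-inducible Mtb Alr) or the Alr+ wild-type control strain, grown in defined M9-fructose medium without D-alanine in 96-well plates with Prestwick library compounds at 0.1 mM and 1% DMSO. Low Alr induction is 0.1 µM arabinose and high induction is 10 mM arabinose.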

E. coli TESEC Mtb Alr [4] = conditions: compound 0.1 mM; remark: listed apart in the source
Description: as §3

[5] = arabinose 1000 nM, raw OD600 reference: median of DMSO wells 0.294, cell-free background 0.041
[6] = arabinose 10000 nM, raw OD600 reference: median of DMSO wells 0.264, cell-free background 0.041
[7] = arabinose 100000 nM, raw OD600 reference: median of DMSO wells 0.201, cell-free background 0.041
[8] = arabinose 1000000 nM, raw OD600 reference: median of DMSO wells 0.193, cell-free background 0.041
[9] = arabinose 10000000 nM, raw OD600 reference: median of DMSO wells 0.146, cell-free background 0.041
[10] = arabinose induction (level): High, raw OD600 reference: median of DMSO wells 0.331, cell-free background 0.041
[11] = arabinose induction (level): Low, raw OD600 reference: median of DMSO wells 0.417, cell-free background 0.041
[12] = arabinose induction (level): High, raw OD600 reference: median of DMSO wells […], cell-free background 0.041
[13] = arabinose induction (level): Low, raw OD600 reference: median of DMSO wells 0.227, cell-free background 0.041
[14] = arabinose 100 nM, raw OD600 reference: median of DMSO wells 0.413, cell-free background 0.052
[15] = arabinose 10000000 nM, raw OD600 reference: median of DMSO wells […], cell-free background 0.052

SMILES	growth [1]	growth (E. coli TESEC Mtb Alr [2]; [5])	growth (E. coli TESEC Mtb Alr [2]; [6])	growth (E. coli TESEC Mtb Alr [2]; [7])	growth (E. coli TESEC Mtb Alr [2]; [8])	growth (E. coli TESEC Mtb Alr [2]; [9])	growth (E. coli TESEC Mtb Asd; [10])	growth (E. coli TESEC Mtb Asd; [11])	growth (E. coli TESEC Mtb DapB; [12])	growth (E. coli TESEC Mtb DapB; [13])	growth [3]	growth (E. coli TESEC Mtb Alr [4]; [14])	growth (E. coli TESEC Mtb Alr [4]; [15])
N=C(N)N1CCc2ccccc2C1 [Debrisoquin sulfate]	0.237 ± 0.0047	0.288 ± 0.013	0.254 ± 0.0074	0.222 ± 0.036	0.174 ± 0.0076	0.147 ± 0.0083	0.373 ± 0.058	0.373 ± 0.027	0.209 ± 0.022	0.22 ± 0.039	0.567 ± 0.039	0.406 ± 0.01	0.334 ± 0.013
Nc1c2c(nc3ccccc13)CCCC2O (racemic) [Hydroxytacrine maleate (R,S)]	0.227 ± 0.0038	0.264 ± 0.028	0.257 ± 0.0076	0.202 ± 0.025	0.176 ± 0.0061	0.144 ± 0.0023	0.218 ± 0.012	0.257 ± 0.034	0.203 ± 0.018	0.205 ± 0.015	0.612 ± 0.088	0.4 ± 0.0077	0.352 ± 0.0099
C[C@H](N)[C@H](O)c1cccc(O)c1 [Metaraminol bitartrate]	0.245 ± 0.015	0.278 ± 0.0096	0.267 ± 0.0062	0.186 ± 0.013	0.185 ± 0.0027	0.153 ± 0.018	0.333 ± 0.062	0.415 ± 0.029	0.208 ± 0.014	0.23 ± 0.024	0.573 ± 0.076	0.426 ± 0.0087	0.356 ± 0.0097
CCN(CC)CCOC(=O)c1ccc(N)cc1 [Procaine hydrochloride]	0.254 ± 0.0063	0.254 ± 0.065	0.273 ± 0.0077	0.2 ± 0.034	0.193 ± 0.0097	0.146 ± 0.0049	0.339 ± 0.035	0.384 ± 0.038	0.203 ± 0.026	0.251 ± 0.046	0.52 ± 0.05	0.412 ± 0.0056	0.259 ± 0.17
Clc1ccc2nsnc2c1NC1=NCCN1 [Tizanidine HCl]	0.245 ± 0.011	0.287 ± 0.017	0.262 ± 0.00087	0.193 ± 0.028	0.185 ± 0.0059	0.142 ± 0.0064	0.248 ± 0.011	0.383 ± 0.057	0.216 ± 0.032	0.222 ± 0.022	0.623 ± 0.019	0.401 ± 0.0081	0.325 ± 0.015
CCCC(C(=O)OCCN(CC)CC)(c1ccccc1)c1ccccc1 [Proadifen hydrochloride]	0.0491 ± 0.0002	0.04737 ± 0.00042	0.04077 ± 0.00038	0.0496 ± 0.0007	0.04163 ± 0.00032	0.04523 ± 0.00015	0.0541 ± 0.001	0.0665 ± 0.012	0.126 ± 0.0053	0.129 ± 0.0055	0.0545 ± 0.001	0.319 ± 0.17	0.0643 ± 0.01
CN1CCC(=C2c3ccccc3CCc3cccnc32)CC1 [Azatadine maleate]	0.1961 ± 0.0017	0.271 ± 0.0097	0.256 ± 0.0041	0.178 ± 0.0055	0.18 ± 0.0037	0.132 ± 0.0041	0.209 ± 0.017	0.313 ± 0.045	0.18 ± 0.014	0.186 ± 0.018	0.59 ± 0.059	0.4 ± 0.013	0.338 ± 0.018
CCC(Cc1c(I)cc(I)c(N)c1I)C(=O)O (stereo not given) [Iopanoic acid]	0.0835 ± 0.0044	0.0987 ± 0.0055	0.0635 ± 0.0046	0.097 ± 0.003	0.0566 ± 0.001	0.0777 ± 0.0027	0.114 ± 0.0023	0.0943 ± 0.0055	0.148 ± 0.005	0.177 ± 0.005	0.263 ± 0.0034	0.339 ± 0.018	0.0809 ± 0.0061
C[C@@H]1C[C@H]2[C@@H]3C[C@H](F)C4=CC(=O)C=C[C@]4(C)[C@@]3(F)[C@@H](O)C[C@]2(C)[C@@]1(O)C(=O)CO [Flumethasone]	0.212 ± 0.0028	0.275 ± 0.013	0.256 ± 0.0067	0.188 ± 0.0075	0.154 ± 0.0069	0.127 ± 0.0043	0.231 ± 0.007	0.429 ± 0.022	0.193 ± 0.011	0.229 ± 0.014	0.543 ± 0.0085	0.402 ± 0.0073	0.307 ± 0.013
CCN1CCCC1CNC(=O)c1cc(S(N)(=O)=O)ccc1OC (stereo not given) [Sulpiride]	0.2503 ± 0.0019	0.291 ± 0.012	0.248 ± 0.0039	0.198 ± 0.02	0.174 ± 0.0021	0.147 ± 0.0072	0.309 ± 0.099	0.423 ± 0.023	0.221 ± 0.037	0.253 ± 0.024	0.525 ± 0.011	0.419 ± 0.0074	0.35 ± 0.017
CC(C(=O)O)c1cccc(C(=O)c2ccccc2)c1 (stereo not given) [Ketoprofen]	0.227 ± 0.0059	0.249 ± 0.014	0.271 ± 0.012	0.172 ± 0.012	0.191 ± 0.0088	0.145 ± 0.0059	0.247 ± 0.013	0.335 ± 0.038	0.184 ± 0.018	0.248 ± 0.058	0.533 ± 0.084	0.428 ± 0.018	0.36 ± 0.005
Cc1nnc(SCC2=C(C(=O)O)N3C(=O)[C@@H](NC(=O)Cn4cnnn4)[C@H]3SC2)s1 [Cefazolin sodium salt]	0.286 ± 0.013	0.3162 ± 0.0031	0.24 ± 0.0064	0.229 ± 0.0084	0.183 ± 0.0062	0.145 ± 0.0033	0.313 ± 0.07	0.428 ± 0.0098	0.192 ± 0.0067	0.237 ± 0.019	0.562 ± 0.098	0.328 ± 0.015	0.363 ± 0.0051
O=C(O)c1cccnc1 [Niacin]	0.28 ± 0.0091	0.346 ± 0.021	0.304 ± 0.0045	0.243 ± 0.0028	0.238 ± 0.0034	0.152 ± 0.0078	0.397 ± 0.019	0.461 ± 0.0099	0.211 ± 0.016	0.238 ± 0.0084	0.522 ± 0.086	0.423 ± 0.028	0.431 ± 0.014
CCOC(=O)[C@H](CCc1ccccc1)N[C@@H](C)C(=O)N1[C@H](C(=O)O)C[C@@H]2CCC[C@@H]21 [Ramipril]	0.22 ± 0.014	0.292 ± 0.004	0.288 ± 0.01	0.19 ± 0.011	0.217 ± 0.004	0.14 ± 0.0088	0.253 ± 0.065	0.365 ± 0.092	0.188 ± 0.013	0.229 ± 0.0092	0.586 ± 0.011	0.42 ± 0.0058	0.295 ± 0.022
CN1CCC[C@@H]1CCO[C@](C)(c1ccccc1)c1ccc(Cl)cc1 [Clemastine fumarate]	0.0447 ± 0.00026	0.0419 ± 0.00017	0.0403 ± 0.0001	0.04353 ± 0.00025	0.04023 ± 0.00015	0.0439 ± 0.0004	0.0482 ± 0.0021	0.0504 ± 0.0026	0.0513 ± 0.00046	0.102 ± 0.085	0.218 ± 0.29	0.421 ± 0.0052	0.0923 ± 0.02

— the supplement of paper PMC9262897, “Low-cost anti-mycobacterial drug discovery using engineered E. coli” (Nature Communications, 2022)
